Calls of active or inactive are those of the source. The rule behind the calls is not given here.
These compounds were tested against Protein kinase 7 (PK7), Plasmodium falciparum 3D7 (PF3D7_0213400) (UniProt Q7YTF7) (assay: inhibition of Plasmodium PK7 catalytic activity – biochemical, TCAMS antimalarial set, Kinase-Glo luminescence (AID 1159587)). Settings: recombinant PfPK7, Kinase-Glo ATP depletion luminescence.
Protein kinase 7 (PK7), Plasmodium falciparum 3D7 (PF3D7_0213400), sequence (Q7YTF7 1-343): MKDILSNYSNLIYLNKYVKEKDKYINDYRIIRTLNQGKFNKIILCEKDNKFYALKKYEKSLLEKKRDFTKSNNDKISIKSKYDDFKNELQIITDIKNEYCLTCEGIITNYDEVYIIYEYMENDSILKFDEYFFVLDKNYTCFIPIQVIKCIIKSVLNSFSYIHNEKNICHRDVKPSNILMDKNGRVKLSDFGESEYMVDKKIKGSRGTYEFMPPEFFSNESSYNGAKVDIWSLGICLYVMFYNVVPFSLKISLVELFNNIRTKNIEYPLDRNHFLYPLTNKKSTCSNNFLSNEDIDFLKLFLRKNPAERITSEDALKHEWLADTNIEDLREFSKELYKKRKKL

outcome, inactive:
Cc1ccc2cc(NCCCCCCCCON3C(N)=NC(N)=NC34CCCCC4)ccc2n1, O=C(C1CCN(c2nnnn2-c2ccccc2)CC1)N1CCc2ccccc2C1, COc1cc2nc(N3CCN(C(=O)c4ccco4)CC3)nc(NCc3ccccc3)c2cc1OC, C[C@@H]1CN(c2cnn(C/C=C/c3ccc(NC(=O)c4ccc(Cl)cc4)cc3)c(=O)c2Cl)C[C@H](C)N1, O=C(N[C@@H](Cc1ccccc1)C(=O)NC1CCCCC1)c1ccc(O)c(-c2cccc(C(F)(F)F)c2)c1, CC(=O)Nc1ccc(NC(=O)c2cc(-c3cc(Cl)ccc3O)n[nH]2)cc1, CN1CCCN(c2ccnc3cc4c(cc23)N(C(=O)c2ccc(C(F)(F)F)cc2)CC4)CC1, N#Cc1ccc(-c2ccc(C(=O)NCCCCN3CCC(c4ccc5c(c4OCC(N)=O)CCCC5)CC3)cc2)cc1, NC(=O)c1cc2nc(Nc3ccc(F)cc3)nc(NC3CCC3)c2[nH]1, CC(C)COc1ccc(Cl)cc1Nc1nc(-c2nc3ccccc3[nH]2)cs1, Cc1cc(OCC2CCCO2)c2cc(NC(=O)C(=O)Nc3ccc4nc(C)cc(OCC5CCCO5)c4c3)ccc2n1 (stereo not given), CC(C)Sc1nc2c(c(=O)n1Cc1ccco1)C1(CCCC1)Cc1ccccc1-2, Nc1c(Cl)cc(C(O)CNCCCCCCCCCc2ccccn2)cc1Cl (stereo not given), COc1cc(NC(=O)/C=C/c2cccc3ccoc23)ccc1OCCN(C(C)C)C(C)C, Cc1ccc(N(CCC(=N)N)Cc2ccccc2)cc1
